# Laboratory results published in PubChem BioAssay AID463173 (ICCB-Longwood Screening Facility, Harvard Medical School, 2010).
# About 4,300 (8.3%) of roughly 52,000 compounds were called active. Cut-off read from the data, not from the text of the source: active = survival mostly below about 52% (no sharp cut-off); inactive = mostly above about 56%. For the sample, actives were picked, then their nearest neighbours and some compounds at random.
# System: DeltatarO mutant
# Assay: S. aureus survival, RN4220 and DeltatarO strains – OD600, teichoic acid synthesis inhibitors, primary screen (AID 463173)
# Conditions: S. aureus RN4220 wild type/DeltatarO growth, OD600, 18 h, active compounds read low, screened at 18.75 µg/mL (by protocol)
row,Structure (SMILES),survival
1,O=[N+]([O-])c1cc(-c2nc(-c3ccccc3)no2)ccc1N1CCN(c2ccccc2)CC1,77% (inactive)
2,Cc1cc(C)cc(NC(=O)CSc2cc(C)[nH]c(=O)n2)c1,90% (inactive)
3,Cc1cccc(-c2nc(CSc3nncn4c3cc3sccc34)c(C)o2)c1,75% (inactive)
4,O=C(NCc1ccccc1Cl)c1ccc2nc(Cc3ccccc3)oc2c1,60% (inactive)
5,O=C(Nc1nnc(S(=O)(=O)N2CCCCCC2)s1)c1ccccc1Br,43% (active)
6,CCS(=O)(=O)c1ncc(N(Cc2ccco2)Cc2sccc2C)c(C(=O)Nc2cc(C)ccc2C)n1,106% (inactive)
7,CCOc1ccccc1CNC(=O)CN1C(=O)C2CCCCN2c2ccc(C(=O)N(C)C)cc21 (configuration not stated),120% (inactive)
8,O=C(O)CCCC(=O)N1CCc2cc(S(=O)(=O)NCc3ccccc3)ccc21,111% (inactive)
9,CCc1ccccc1NC(=O)C(Cc1cccc(OC)c1)c1nn[nH]n1 (configuration not stated),54% (inactive)
10,O=C(NC1CC(=O)N(c2ccc(F)cc2)C1)C(c1ccccc1)c1ccccc1 (configuration not stated),124% (inactive)
11,CC(C)NC(=O)Cn1nnc(-c2ccc(Cl)cc2)n1,82% (inactive)
12,Cc1cc(C)c2sc(N(Cc3cccnc3)C(=O)CCS(=O)(=O)c3ccccc3)nc2c1,89% (inactive)
13,Cc1ccc(Cn2cc(C(=O)c3ccc(C)cc3)c(=O)c3ccc(C)nc32)cc1,24% (active)
14,Cc1cc(C)c(NC(=O)Cn2cnc3c(oc4ccccc43)c2=O)c(C)c1,69% (inactive)
15,COc1ccc(-c2noc(COc3cc(C)c(Br)c(C)c3)n2)cc1OC,60% (inactive)
16,COc1ccc(OCCn2c(C)nc3cc(C)c(C)cc32)cc1,57% (inactive)
17,Cc1ccc(Cl)cc1N1CCN(C(=O)c2cc(S(=O)(=O)N3CCCC3)c[nH]2)CC1,88% (inactive)
18,CCOC(=O)c1ccc(-c2ccc(C=C(C#N)C#N)o2)cc1,87% (inactive)
19,CCOc1ccccc1N1CC(c2nc3ccccc3n2CCOc2ccccc2)CC1=O (configuration not stated),32% (active)
20,Cc1ccc2nc(Cl)c3cc(C(=O)NC4CCCCCC4)sc3c2c1,102% (inactive)
21,O=C(Nc1ccc(-c2nc3cc(Cl)ccc3o2)cc1)c1cc(Br)ccc1Cl,93% (inactive)

row,Structure (SMILES),survival
1,Cc1ccc(C(C)C)c(OCC(O)CN2CCN(c3ccccc3F)CC2)c1 (configuration not stated),-5% (active)
2,Cc1cccc(-n2c(-c3ccco3)nc3c(cnn3-c3ccc(F)cc3)c2=O)c1,81% (inactive)
3,CCN1C(C(=O)c2ccccc2)=C(OC(=O)C(C)C)c2ccccc2S1(=O)=O,67% (inactive)
4,Cn1cnc2c(=O)oc3ccc(S(=O)(=O)N4CCN(c5cccc(C(F)(F)F)c5)CC4)cc3c21,108% (inactive)
5,CC(=O)c1cccc(NC(=O)c2nc(-c3ccccc3)n(-c3ccccc3)n2)c1,56% (inactive)
6,Cn1c(=O)c2c(-c3ccccc3Br)n(CCc3ccccc3)cc2n(C)c1=O,45% (active)
7,O=C(COc1ccc(Cl)cc1)Nc1ccc(-c2nc3ccccc3s2)c(O)c1,68% (inactive)
8,CC(=O)Nc1ccc(NC(=O)C(Cc2ccccc2)N2Cc3ccccc3C2=O)cc1 (configuration not stated),82% (inactive)
9,COc1ccc(-c2nc3ccccc3s2)cc1NC(=O)c1ccc(F)cc1,137% (inactive)
10,Cc1cccc(C(=O)Nc2ccc(C(=O)OCc3cc(=O)n4nc(CC(C)C)sc4n3)cc2)c1,99% (inactive)
11,CCN(C(=O)CSc1nc2ccccc2n1CC(=O)Nc1cccc(C#N)c1)c1ccccc1,122% (inactive)
12,CCCc1nnc(NC(=O)c2cc(=O)c3cc(C)c(C)cc3o2)s1,35% (active)
13,O=c1c2ccccc2n(Cc2cccc(F)c2)c(=O)n1Cc1ccccc1Cl,29% (active)
14,CC(=O)OC1CC(C)N(C(=O)c2ccccc2)c2ccc(C)cc21 (configuration not stated),67% (inactive)
15,COc1ccccc1C(=O)NCCn1cc(SCc2ccccc2Cl)c2ccccc21,34% (active)
16,CCc1ccc2occ(CC(=O)Nc3sc4c(c3C(=O)OC)CCC4)c2c1,70% (inactive)
17,COc1ccccc1CNC(=O)C(=O)NCC(c1cccs1)S(=O)(=O)c1ccc(F)cc1 (configuration not stated),80% (inactive)
18,CCOC(=O)c1c(NC(=O)c2noc3c2CC(C(C)(C)C)CC3)sc2c1CCCC2 (configuration not stated),66% (inactive)
19,CCOc1ccc(S(=O)(=O)N(CC(=O)Nc2ccc3c(c2)OCO3)c2ccc(C)cc2)cc1,50% (inactive)
20,CCc1ccc(NC(=O)CSC2=Nc3ccccc3C3=NC(CCC(=O)NCc4ccccc4OC)C(=O)N23)cc1 (configuration not stated),55% (inactive)
21,COc1ccc(OC)c(-c2cc(C(=O)Nc3cnn(Cc4ccc(Cl)cc4Cl)c3)no2)c1,64% (inactive)

row,Structure (SMILES),survival
1,COc1ccc(C(C(=O)NC2CCCC2)N(Cc2ccc(C)cc2)C(=O)c2ccn[nH]2)cc1OC (configuration not stated),104% (inactive)
2,O=C(Cn1cnc2c(nc3n2CCCCC3)c1=O)Nc1cccc(C(F)(F)F)c1,83% (inactive)
3,CCCCn1c(-c2ccc(S(=O)(=O)N3CCOCC3)cc2)csc1=Nc1ccccc1,48% (active)
4,CC1CCC(NC(=O)C2(C)Cc3ccccc3C(=O)N2Cc2ccccc2Cl)CC1 (configuration not stated),48% (inactive)
5,CCc1ccc(CN2CCc3nc(Nc4ccccc4)ncc3C2)cc1,84% (inactive)
6,CC(=O)Nc1ccc(NC(=O)CCSCCc2ccccn2)cc1,135% (inactive)
7,CCOc1ccc(CC(=O)Nc2ccc3nc(N4CCCCC4)cc(C)c3c2)cc1OCC,92% (inactive)
8,CC(=O)Nc1nonc1-c1nnc(SCc2ccccc2C)n1C,42% (active)
9,COCCNC(=O)CSc1c2c(nc3cc(Cl)ccc13)CCCC2,71% (inactive)
10,Cc1ccc2c(=O)cc(C(=O)Nc3ccc(S(=O)(=O)Nc4nc(C)cc(C)n4)cc3)oc2c1,78% (inactive)
11,O=C(CSc1ccc(-c2ccccn2)nn1)Nc1ccc(F)c(F)c1,27% (active)
12,CCOc1ccccc1NC(=O)c1cc2ccc3cccnc3c2[nH]1,37% (active)
13,CCC(Sc1nc2ccccc2c2nc(-c3ccccc3)nn12)C(=O)Nc1cccc(OC)c1 (configuration not stated),94% (inactive)
14,CCOc1ccc(CCNC(=O)c2c(C)oc3ncn(CC(C)C)c(=O)c23)cc1,72% (inactive)
15,COc1cccc(-c2cc(C(=O)NCc3ccc(F)cc3)no2)c1,30% (active)
16,Cn1c(-n2cccc2)c(-c2c(-c3ccccc3)[nH]c3c2c(=O)[nH]c(=O)n3C)c(=O)[nH]c1=O,60% (inactive)
17,Cc1ccc(NC2=C(c3ccc(C(F)(F)F)cc3)C(=O)c3ccccc32)cc1C,69% (inactive)
18,O=C(NCc1ccccc1Cl)c1cc2cccc3c2n1CCS3,115% (inactive)
19,COc1ccc(-n2nc(C(=O)NCc3ccc(F)cc3)c3c4ccccc4n(C)c3c2=O)cc1,88% (inactive)
20,COc1ccccc1NC(=O)c1ccccc1NC(=O)c1ccccc1,20% (active)
